# Measured values reported in PubChem BioAssay (EPA / NIEHS).
# Results filed as inconclusive are left out. Activity calls are given as the source filed them. The calls were made as follows: active = hit-call score of the fitted dose curve at least 0.9, where 1 is the maximum; inconclusive = response in the unintended direction; inactive = score below 0.9.
# Read-out: ABC Transporter (ABCB1), ABCB1 (gene 5243)
# Experiment: CLD_ABCB1_24hr: CellzDirect (CLD) Gene Expression Assay for ABC Transporter (ABCB1) at 24 hours (AID 2283684);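 as to AC50: potency for increase in ABCB1 mRNA relative to DMSO vehicle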
# Description: CLD_24hr is a cell-based, multiplexed-readout assay that uses hepatocyte, a human liver primary cell, with measurements taken at 24 hours after chemical dosing in a 96-well plate.CLD_ABCB1_24hr is one of 16 assay component(s) measured or calculated from the CLD_24hr assay. It is designed to make measurements of mRNA induction, a form of inducible reporter, as detected with chemiluminescence signals by Quantitative Nuclease Protection Assay (qNPA) technology.Data from the assay component CLD_ABCB1_24hr was analyzed at the endpoint, CLD_ABCB1_24hr, in the positive analysis fitting direction relative to DMSO as the negative control and baseline of activity. Using a type of inducible reporter, gain-of-signal activity can be used to understand changes in the reporter gene as they relate to the gene ABCB1. Furthermore, this assay endpoint can be referred to as a primary readout. To generalize the intended target to other relatable targets, this assay endpoint is annotated to the transporter intended target family, where subfamily is ABC transporter.
# Human hepatocyte cultures were treated daily for two consecutive days with fresh dosing solutions containing appropriate concentrations of the 320 ToxCast chemicals (chemical identities were blinded to CellzDirect and other ToxCast collaborators), vehicle control (0.2% DMSO), and positive control inducers as summarized in Table 1. Due to the large number of treatment groups and chemicals examined, the ToxCast chemicals were divided into two groups (spanning two independent cultures of hepatocytes from separate donor preparations (Hu778: ToxCast plates 1 and 2; Hu776: ToxCast plates 3 and 4). Each preparation of human hepatocyte cultures was treated with respective vehicle control, medium only control, set of six positive controls/reference chemicals for the five hepatic receptor pathways, and a subset of eight of the ToxCast chemicals (indoxacarb, pyrithiobac-sodium, norflurazon, cyhalofop-butyl, methomyl, thiram, acetochlor, and propiconazole). These replicate data, coupled with internal replicates designed within the blinded ToxCast chemical library, provided additional data to evaluate interindividual differences between hepatocyte preparations and their potential impact on chemical profiles.Cell morphology and integrity were evaluated using phase-contrast microscopy as an indicator of hepatocyte cell health (Tyson & Green, 1987). Cultures for each treatment group (i.e., media, vehicle [0.2% DMSO], positive control inducers [multiple concentrations], and the ToxCast chemicals [multiple concentrations]) were observed and cell morphology was assessed relative to vehicle control cultures at each harvest time point (0, 6, 24, or 48 h). […] Images were evaluated at the conclusion of the study to assess changes in cell integrity and account for the effects of chemical exposure on uncharacteristic changes in concentration-dependent gene expression profiles. The results from these determinations of apparent cytotoxicity were annotated (yes/no) alongside the corresponding qNPA data for reference.At the conclusion of each treatment period, hepatocyte cultures (96-well) were washed with 1 volume of HBSS, lysed by addition of 25 ul ArrayPlate lysis buffer (HTG, Tucson, AZ), and 70 ul/well of Denaturation Oil, denatured by incubation at 95C for 10 min, and frozen at approximately -70C until analysis by nuclease protection assay (qNPA) (Roberts et al., 2007). For qNPA analysis, cell lysates were thawed at 50C for approximately 30 min, qNPA probes were added, and samples were incubated at 95C for 10 min to begin the detection process by denaturing the target RNA, dissociating the duplexes and secondary structure hybridization. At the conclusion of the hybridization period, S1 nuclease reagent was added to each sample to digest all nonprotected nucleotides at 50C for 60-90 min. […]
SMILES,outcome,AC50
CCOC(=O)C(C)Oc1ccc(Oc2nc3ccc(Cl)cc3o2)cc1 (stereo not given),inactive,
COCCO,inactive,
S=C([S-])NCCNC(=S)[S-].[Mn+2],inactive,
CC(C)(C)[C@@H](O)[C@@H](Cc1ccc(Cl)cc1)n1cncn1,,9.46 µM (active)
S=C(S)NCCNC(=S)S.[Mn+2].[S-]C([S-])=NCCN=C([S-])[S-].[Zn+2],,1.5 µM (active)
CCCOC(=O)c1ccc(C(=O)OCCC)nc1,inactive,
COc1nc(C)nc(NC(=O)NS(=O)(=O)c2ccccc2OCCCl)n1,inactive,
CCC(C)OC(=O)N1CCCCC1CCO (stereo not given),inactive,
COC(=O)c1ccccc1S(=O)(=O)NC(=O)Nc1nc(OC(F)F)cc(OC(F)F)n1,inactive,
CCCCCOC(=O)COc1cc(N2C(=O)C3=C(CCCC3)C2=O)c(F)cc1Cl,inactive,
COC(=O)c1ccccc1C(=O)O,inactive,
CCOC(=O)COc1cc(-n2ncc(C(F)(F)F)c(C)c2=O)c(F)cc1Cl,inactive,
COc1c(Cl)ccc(Cl)c1C(=O)O,inactive,
CCCOC(=O)NCCCN(C)C,inactive,
CSC(=O)c1cccc2nnsc12,inactive,
COC(=O)CSc1cc(N=c2sc(=O)n3n2CCCC3)c(F)cc1Cl,inactive,
CCOC(=O)C(C)Oc1ccc(Oc2cnc3cc(Cl)ccc3n2)cc1 (stereo not given),inactive,
Oc1ccc(C(c2ccc(O)cc2)C(Cl)(Cl)Cl)cc1,inactive,
N#CSCSc1nc2ccccc2s1,inactive,
O=C(Nc1ccc([N+](=O)[O-])cc1Cl)c1cc(Cl)ccc1O,inactive,

SMILES,outcome,AC50
CCCCC(CC)CN1C(=O)C2C3C=CC(C3)C2C1=O (stereo not given),inactive,
CC1(C)C(C=C(Cl)Cl)C1C(=O)OCc1cccc(Oc2ccccc2)c1 (stereo not given),inactive,
CCSC(=O)N(CC(C)C)CC(C)C,inactive,
CCCN(CCC)C(=O)SCC,inactive,
Cc1nn(C)c(Oc2ccccc2)c1C=NOCc1ccc(C(=O)OC(C)(C)C)cc1,inactive,
COC(=O)c1c(Cl)nn(C)c1S(=O)(=O)NC(=O)Nc1nc(OC)cc(OC)n1,inactive,
CCNc1nc(N)nc(Cl)n1,inactive,
COC(=O)c1cccc(C)c1S(=O)(=O)NC(=O)Nc1nc(OCC(F)(F)F)nc(N(C)C)n1,inactive,
COC(=O)c1ccc(I)cc1S(=O)(=O)NC(=O)Nc1nc(C)nc(OC)n1,,20 µM (active)
CCC(O)=C1C(=O)CC(C(=O)O)CC1=O (stereo not given),inactive,
C#CCOC(=O)[C@@H](C)Oc1ccc(Oc2ncc(Cl)cc2F)cc1,inactive,
COC(=O)c1ccc(CNS(C)(=O)=O)cc1S(=O)(=O)NC(=O)Nc1nc(OC)cc(OC)n1,inactive,
CCOC(=O)NCCOc1ccc(Oc2ccccc2)cc1,inactive,
CCCCC(CC)COC(=O)c1ccccc1C(=O)O (stereo not given),inactive,
CCCCOCCOCCOCc1cc2c(cc1CCC)OCO2,inactive,
C=CCOC(Cn1ccnc1)c1ccc(Cl)cc1Cl (stereo not given),inactive,
CCCN(CCC)c1c([N+](=O)[O-])cc(C(F)(F)F)c(N)c1[N+](=O)[O-],inactive,
CC(C)(c1ccc(O)cc1)c1ccc(O)cc1,inactive,
OB(O)O,inactive,
CCCCOC(=O)[C@@H](C)Oc1ccc(Oc2ccc(C(F)(F)F)cn2)cc1,inactive,
